Rows were chosen to be rich in hits. Some 1.2% of all compounds tested hit in one or more screens of this group.
DNA Pol III inh – qHTS Assay for Inhibitors of DNA Polymerase III Holoenzyme System. reconstituted DNA polymerase III holoenzyme replication, biochemical. Potency, µM (series often up to 57.1 µM), for inactives: at the highest dose activity change, negative = inhibition. 71,000 tested, 0.25% active. AID 603, 2007; note: potency is the fitted concentration of half-maximal effect; % is set by controls: 0 for no effect and ±100 for the full control effect
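Reconstituted *E. coli* holoenzyme (0.35 nM Pol III, 1 nM beta, 154 nM SSB, 2 nM primase) was preincubated with compound for 15 min at RT. Synthesis on 1.4 nM ssM13Gori ran 35 min, then was stopped with PicoGreen/EDTA and read as dsDNA fluorescence.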
ERK AVP inh – qHTS Assay for Inhibitors of the ERK Signaling Pathway using a Homogeneous Screening Assay | Potency, µM (doses to about 57.5 µM), for inactives: at the highest dose activity, negative = inhibition, actives largely listed as inhibitors | HEK293-V1b, vasopressin-stimulated pERK AlphaScreen | 72,000 tested, 0.99% active; note: potency is the fitted concentration of half-maximal effect; % is set by controls: 0 for no effect and ±100 for the full control effect; nearly all actives have a fitted effect of over 55% in size
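qHTS, compounds titrated on V1b-expressing HEK293 cells. Preincubation 30 min at 37C, vasopressin 25 nM for 5 min, lysis 10 min, bead incubation 5 hr at room temperature.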
BRCT PPI red – qHTS Assay for Inhibitors of BRCT-Phosphoprotein Interaction (Red Fluorophore). BRCT-phosphopeptide binding, red fluorescence polarization. Potency, µM (doses to about 76.9 µM), without a hit: top-dose activity change, negative = inhibition, usual class: inhibitors. 75,000 tested, 0.03% active; note: % is set by controls: 0 for no effect and ±100 for the full control effect
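Rhodamine-labelled pBACH1 10-mer (100 nM) bound to BRCT domain (100 nM) at pH 7.3; compounds incubated 12 min room temperature, polarization read. Free peptide defines full inhibition; unlabelled decapeptide titrated as control.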
BRCT inh green – qHTS Assay for Inhibitors of BRCT-Phosphoprotein Interaction (Green Fluorophore) | 75,000 tested, 0.05% active | Potency, µM (doses to about 76.9 µM), for the others: top-dose activity change, negative = inhibition, actives largely listed as inhibitors | Breast cancer type 1 susceptibility protein (Homo sapiens), P38398 | BRCA1 BRCT-phosphopeptide binding, green fluorescence polarization;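 note: potency is the fitted concentration of half-maximal effect; plate controls were peptide without protein for full effect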
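Compounds were incubated for 12 min at room temperature with a complex of 100 nM fluorescein-tagged pBACH1 decapeptide and 250 nM His-tagged BRCT protein. Buffer was phosphate pH 7.3 with EDTA, DTT and Tween 20. Disruption of binding lowers the polarization signal.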
YjeE inh – qHTS Assay for Inhibitors of YjeE. tRNA threonylcarbamoyladenosine biosynthesis protein TsaE (Escherichia coli (strain …. purified YjeE enzyme, qHTS inhibition assay. Potency, µM. 71,000 tested, 0.05% active. AID 605, 2007
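Purified YjeE (10 uM) with BODIPY Texas Red-labeled ADP probe (2 uM); compounds pin-transferred, 15 min at room temperature. Binding inhibition read as decreased fluorescence polarization; ADP titration as control.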
An asterisk follows results filed as active; i = inactive; ? = inconclusive; . = not tested or not shown; ! = not confirmed by another sample; [ ] = another dose, or the depositor's remark. Calls come from the whole dose curve; as a rule, active = well fitted curve in the direction sought with a large enough effect; inconclusive = small, poorly fitted or top-dose-only effect, or another doubt; inactive = no such curve, though single readings can be large; an effect the other way counts as inactive or inconclusive.

SMILES | DNA Pol III inh | ERK AVP inh | BRCT PPI red | BRCT inh green | YjeE inh
O=C(O)c1ccccc1CN1CCC[C@@H](C(=O)O)C1 | -5.6%[11.4 µM] | 22.2%[11.5 µM] | 0.3%[15.4 µM] | -1.2%[15.4 µM] | i
CC(C)(C)OC(=O)NCCCCCc1nnc(SCC(=O)Nc2cccc(Cl)c2)o1 | -0.3% | 25.1µM* | 0.1% | -0.5% | i
COc1cccc(-c2cc(NCc3ccc(OC)cc3OC)ncn2)c1 | 0.8% | -14.7% | -0.8% | 0.2% | i
COc1ccc2[nH]cc(CCNc3ccnc(-c4ccccc4Cl)n3)c2c1 | 2.8% | 39.8µM* | 0.8% | -1.8% | i
Cc1ccc(OCc2nnc(SCc3nc4ccccc4[nH]3)n2Cc2ccco2)cc1 | 1.8% | 31.6µM* | 0.1% | 7.5% | i
O=S(=O)(Nc1cccc(-c2cn3ccsc3n2)c1)c1ccc(F)cc1 | ? | 20µM* | 0.8% | 2.4% | i
COCCn1c(=O)c(CCc2ccccc2)nc2cnc(N3CCN(C)CC3)nc21 | -9.9% | 1.8% | -0.4% | -0.8% | i
O=C(Nc1ccccc1)N1CCC2(CC1)CCN(C(=O)c1cnccn1)CC2 | -10.0% | 13.4% | -0.1% | 0.2% | i
Cc1ccc(OCc2nnc(SCC(=O)c3ccccc3)n2Cc2ccco2)cc1 | -3.8% | -29.9% | -2.7% | 2.3% | i
Clc1ccc2[nH]c3c(NCC4CCCO4)ncnc3c2c1 (configuration not stated) | -5.0% | 25.1µM* | -2.1% | -6.6% | i
Nc1ccc(-c2nc3ccccc3[nH]2)cc1 | -8.1% | . | -3.7% | -2.0% | i
CCCn1c(NCc2cc(C)ccc2O)nc2ccccc21 | 4.7% | -21.9% | -1.6% | 0.7% | i
COc1ccc(OC)c(S(=O)(=O)n2ccnc2)c1 | -6.4% | . | -0.1% | -1.0% | i
O=C1CC(O)(C(F)(F)F)Oc2c1ccc1ccccc21 (configuration not stated) | -5.7% | 15.8µM* | 1.6% | -0.5% | i
CC1(C)OCC(CSC2=C(SCC3COC(C)(C)O3)C(=O)c3ncccc3C2=O)O1 (configuration not stated) | -7.9% | 15.8µM* | 1.2% | -1.8% | ?
O=C1CC(=O)N(Cc2ccco2)C(=O)N1 | 15.8µM* | -10.1% | -0.4% | 17.0% | i
CCCC(c1nnnn1Cc1ccc(F)cc1)N1CCN(C2CCCCC2)CC1 (configuration not stated) | -3.5% | 31.6µM* | -1.1% | -2.1% | i
Cn1c(C(=O)N2CCCC(C(=O)NCCCc3ccccc3)C2)cc2sccc21 (configuration not stated) | -8.1% | 20µM* | -1.6% | -0.6% | i
CN1CCN(c2ncnc3ccc(-c4cccc(NS(C)(=O)=O)c4)cc23)CC1 | -4.8% | 3.16µM* | -2.3% | 2.6% | i
Cc1nc2cnc(N(C)C)nc2n(C[C@H]2CCCO2)c1=O | -4.0% | -13.0% | -3.8% | -2.7% | i
COc1ccccc1-c1ccc2ncnc(N3CCOCC3)c2c1 | -10.6% | 10µM* | -0.9% | 7.6% | i
O=c1cc(-c2ccc(O)c(O)c2)oc2cc(O[C@@H]3O[C@@H](CO)[C@@H](O)[C@@H](O)[C@H]3O)cc(O)c12 | 1µM* | . | . | . | i
CCOc1cccc(C(=O)Nc2cccc(-c3nnc(-c4ccc(C)cc4)o3)c2)c1 | 2.7% | 1.1% | -0.2% | -1.1% | i
COC(=O)c1[nH]c2ccc(C)cc2c1NC(=O)CN1CCN(c2ccccc2)CC1 | 7.8% | 12.6µM* | 0.4% | 0.4% | i
CCCC(=O)N1CCN(c2ccc(NC(=O)c3cc4ccccc4o3)cc2Cl)CC1 | -7.4% | 7.94µM* | 0.3% | -1.4% | i
SMILES | DNA Pol III inh | ERK AVP inh | BRCT PPI red | BRCT inh green | YjeE inh
Clc1ccccc1-c1nccc(-n2ccnc2)n1 | -10.3% | ? | 0.8% | -1.0% | i
Clc1ccccc1-c1cc(NCc2ccccc2)ncn1 | -2.4% | 25.1µM* | 0.2% | 0.5% | i
O=C1c2cccnc2-c2ncccc21 | 3.9% | 5.1% | 3.5% | -1.9% | i
Nc1nc2c(s1)CCc1c-2cnn1-c1ccccc1 | ? | 25.1µM* | -8.3% | -2.7% | i
COc1cc(C(=O)Nc2nc(-c3cccs3)cs2)cc(OC)c1OC | -7.9% | 3.16µM* | -1.7% | -1.6% | i
COc1ccc2[nH]cc(CCNc3ccnc(-c4cccc(NS(C)(=O)=O)c4)n3)c2c1 | 0.6% | 12.6µM* | -1.0% | 1.1% | i
CN(C)c1ccc(O)c2c1C[C@@H]1C[C@H]3C(N(C)C)C(=O)C(C(N)=O)=C(O)[C@@]3(O)C(=O)C1=C2O (some centres not stated) | . | -13.8% | -14.7% | -1.4%[3.08 µM] | .
COc1cc(-n2nc(C)c3c2OC(N)=C(C#N)C3c2ccccc2)c(Cl)c(Br)c1O (configuration not stated) | -2.4% | 31.6µM* | -1.9% | 2.4% | i
O=C(Nc1ccc2nc(-c3ccco3)c(-c3ccco3)nc2c1)N1CCCCCC1 | 15.8µM* | ? | ? | -22.4% | i
Nc1ccn([C@H]2CC[C@H](CO)O2)c(=O)n1 | -4.4% | . | . | . | i
COc1ccc2[nH]cc(CCNc3ccnc(-c4ccoc4)n3)c2c1 | -2.9% | ? | -1.5% | 0.4% | i
c1ccc2[nH]c(CN3CCN(c4ncnc5c4oc4ccccc45)CC3)nc2c1 | -10.9% | 12.6µM* | 0.1% | 3.8% | i
O=S(=O)(O)c1ccc(-c2nnc(-c3ccccn3)nc2-c2ccc(S(=O)(=O)O)o2)o1 | -11.1%[11.4 µM] | 6.9%[11.5 µM] | 1.1%[15.4 µM] | -1.1%[15.4 µM] | i
CC(=O)N1CCN(c2ccc(Nc3nc(C)nc4c3oc3ccccc34)cc2)CC1 | 0.9% | 10µM* | 1.1% | -4.0% | i
Cn1c(=O)[nH]c(=O)c2[nH]c(N(Cc3ccccc3)Cc3ccccc3)nc21 | -6.9% | 25.1µM* | -1.3% | -3.0% | i
O=C(Nc1ccc(CN2CCOCC2)cc1)c1ccc(-c2ccc(Br)cc2)o1 | -1.9% | 31.6µM* | 0.0% | -1.0% | i
C[C@@](N)(Cc1ccc(O)c(O)c1)C(=O)O | 12.6µM*! | ? | -2.7% | -3.4%[3.08 µM] | i
COC(=O)c1[nH]c2ccc(C)cc2c1NC(=O)CN1CCN(Cc2ccccc2)CC1 | -1.8% | ? | 1.7% | -0.4% | i
OCC1OC(n2cnc3c(Cl)nc(Cl)nc32)C(O)C1O (configuration not stated) | . | -26.7% | 0.6% | 1.1% | .

Compound activity from PubChem.
